Screens from PubChem BioAssay.
DAX1 inh-1 – blocks DAX1 repression of SF-1 activated StAR promoter; HEK293T StAR-luciferase reporter, SF-1/DAX-1 repression relief; inhibition, % at 6.8 µM; 370,000 compounds, 1.1% hits;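 active = inhibition above the mean over all tested compounds plus 3 SD, cut at about 3.6% in these data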;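 note: 0% = DAX-1 cells with DMSO and 100% = cells lacking DAX-1 with DMSO; higher inhibition means more luminescence from relief of DAX-1 repression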
ssDAF-12 act – activates DAF-12 receptor from parasite S. stercoralis; HEK293 ssDAF-12/GRIP1 lit1-tk-luc reporter, luminescence; % of 3 µM dafachronic acid response; 370,000 compounds, 1% hits; activation, % at 6.8 µM;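 active = activation above the mean over all tested compounds plus 3 SD, cut at about 0.9% in these data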;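 note: 0% = DMSO-only wells and 100% = 3 µM delta7-dafachronic acid wells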
SMARCA2 act – activators of SMARCA2 function. MG213 cells, MMTV-luciferase reporter, dexamethasone, overnight. activation, % at 9.1 µM. 370,000 compounds, 1% hits. AID 652017; in the data active = activation above about 7.8%;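 note: 0% = vehicle wells and 100% = reference activator wells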
hcDAF12 agonist – activates DAF-12 receptor from parasite H. contortus | activation, % at 6.8 µM | AID 652067 | 370,000 compounds, 1.4% hits | HEK293 hcDAF-12 lit1-tk-luc reporter, luminescence; 0% DMSO, 100% Δ7-dafachronic acid;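 active = activation above the mean of all tested compounds plus 3 SD, cut at about 5.5% in these data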;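 note: 100% = response to 3 µM Δ7-dafachronic acid high control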
hgDAF-12 ag – hgDAF-12 agonism, primary luciferase screen | HEK293 GAL4-hgDAF12 UAS-luciferase reporter, agonist luminescence; normalized to butyrate control | activation, % at 6.8 µM | 370,000 compounds, 1.8% hits;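 active = activation above a cutoff set at the mean of all screened compounds plus 3 SD, cut at about 10% in these data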;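 note: 0% = DMSO wells and 100% = sodium butyrate wells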
DAX1 inh-2 – NR0B1 (DAX1) inhibition; HEK293 Gal4-DAX1 luciferase reporter, luminescence; inhibition, % at 6.75 µM; 340,000 compounds, 0.99% hits; AID 504766;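 active = inhibition above the mean over all tested compounds plus 3 SD, cut at about 4.2% in these data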;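 note: 0% = DAX1-transfected cells with DMSO and 100% = empty-vector control cells with DMSO; inhibition shows as a rise in luminescence from relieved DAX1 repression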
Target sequence (P51843 207-470 limits assumed): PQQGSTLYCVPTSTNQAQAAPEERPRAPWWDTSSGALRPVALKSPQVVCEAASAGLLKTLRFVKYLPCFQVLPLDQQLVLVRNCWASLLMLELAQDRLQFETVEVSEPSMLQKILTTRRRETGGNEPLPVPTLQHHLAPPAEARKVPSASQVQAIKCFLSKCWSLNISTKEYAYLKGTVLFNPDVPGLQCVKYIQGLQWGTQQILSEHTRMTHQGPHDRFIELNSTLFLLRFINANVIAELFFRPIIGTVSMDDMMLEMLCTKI
SMARCA2 act conf – confirmation of SMARCA2 (BRM) function activators. shares compounds with SMARCA2 act. 3,500 compounds, 30% hits. activation, % at 9.1 µM. AID 652260. MG213 cells, MMTV-luciferase with dexamethasone, luminescence, overnight; MG213 cells expressing E1A, Rb sequestered; DMSO wells 0%, reference activator 100%;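 active = activation above its plate's cutoff, the mean activation of tested wells plus 3 SD, cut at about 7.9% in these data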
VP16 Luc act – GAL4-VP16 reporter activation counter-screen. shares compounds with SMARCA2 act. HEK293 GAL4-VP16 pG5luc reporter, luciferase luminescence; scaled: DMSO wells 0%, SAHA wells 100%. activation, % at 9.1 µM. 3,500 compounds, 41% hits;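 active = activation above the solvent-only control well mean plus 3 SD, averaged across control plates, cut at about 5.2% in these data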
LXR ag – LXR-beta agonism as hcDAF-12 counter-screen | shares compounds with hcDAF12 agonist | 3,400 tested, under 10 active | HEK293 Gal4-LXR tk-luc reporter, luminescence, 24 h; normalized: DMSO 0%, positive control 100% | activation, % at 6.8 µM;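 active = mean percent activation of the reporter above a cutoff set as the average over tested compounds plus their standard deviation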
Target sequence (P55055 whole entry, looked up, the tested form may be a part): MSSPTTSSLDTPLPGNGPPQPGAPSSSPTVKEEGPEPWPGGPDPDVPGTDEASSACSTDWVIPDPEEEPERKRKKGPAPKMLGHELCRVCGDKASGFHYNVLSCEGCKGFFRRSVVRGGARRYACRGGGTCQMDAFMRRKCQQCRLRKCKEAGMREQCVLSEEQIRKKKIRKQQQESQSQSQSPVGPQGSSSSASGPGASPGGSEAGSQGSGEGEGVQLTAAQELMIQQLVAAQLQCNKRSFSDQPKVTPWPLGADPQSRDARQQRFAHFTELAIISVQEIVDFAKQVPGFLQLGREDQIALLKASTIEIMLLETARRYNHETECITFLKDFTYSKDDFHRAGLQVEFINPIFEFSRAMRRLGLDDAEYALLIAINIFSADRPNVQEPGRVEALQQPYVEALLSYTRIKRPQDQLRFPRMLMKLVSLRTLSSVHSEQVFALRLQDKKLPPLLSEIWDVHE
hcDAF12 ag – hcDAF-12 agonism, confirmation assay; shares compounds with hcDAF12 agonist; HEK293 hcDAF-12 lit1-tk-luc reporter, luminescence; % of Δ7-dafachronic acid response; activation, % at 6.8 µM; 3,400 compounds, 61% hits;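 active = mean activation across triplicate tests above the threshold derived from the earlier primary screen, cut at about 5.5% in these data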;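 note: 0% = DMSO only wells and 100% = 3 µM Δ7-dafachronic acid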
hgDAF12 ag – confirmation of H. glycines DAF-12 agonists; HEK293 GAL4-hgDAF12 luciferase reporter, agonist mode; percent of butyrate response; activation, % at 6.8 µM; shares compounds with hgDAF-12 ag; 3,300 compounds, 80% hits;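 active = mean activation over triplicate wells above the hit cutoff derived from the earlier primary screen, cut at about 11% in these data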;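 note: 0% = DMSO low control and 100% = 2 mM sodium butyrate high control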
LXRb DAF12 ctr – counter-screen for DAF-12 agonists: agonists of human LXR-beta. HEK293 Gal4-LXR luciferase reporter, 24 h. shares compounds with hgDAF-12 ag. AID 743051. activation, % at 6.8 µM. 3,300 tested, under 10 active;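 active = mean activation of the triplicate above a set limit carried over from the primary screen, none filed active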
Active calls of the source: *; · = no result shown. Shown are actives, neighbours in structure and some others; about 4.8% of the full set was active somewhere.

SMILES | DAX1 inh-1 | ssDAF-12 act | SMARCA2 act | hcDAF12 agonist | hgDAF-12 ag | DAX1 inh-2 | SMARCA2 act conf | VP16 Luc act | hgDAF12 ag | LXRb DAF12 ctr | others
CCN(CC)c1ccc(NC(=O)CSc2nnc(SCc3ccc(Cl)cc3)s2)cc1 | -1 | -1 | -5 | 2 | 1 | · | · | · | · | ·
Cc1cccc(OCCCC(=O)Nc2nc3ccccc3[nH]2)c1 | 0 | -1 | 18* | 0 | 14* | -1 | 14* | 2 | 7 | 0
CC(C)(C)N1C(=O)c2ccccc2NC(=O)N1Cc1ccccc1 | 0 | -1 | 4 | -2 | -1 | 1 | · | · | · | ·
COC(=O)c1cccc(Cn2ccc3ccc(-c4ccc5ccn(C(=O)c6ccccc6OC)c5c4)cc32)c1 | 0 | -1 | 0 | -1 | -1 | · | · | · | · | ·
Cc1nc(NC(=O)/C=C/c2ccco2)sc1C | 2 | -1 | 10* | 1 | 13* | 3 | 7 | 7.6* | 19* | 1
CCCC(=O)Nc1ccc(-c2cnc(-c3ccc(NC(=O)CCC)cc3)nc2)cc1 | 0 | -1 | -3 | 0 | 4 | 1 | · | · | · | ·
COc1ccc(C(=O)CN2C(=O)COc3ccccc32)cc1 | 0 | -1 | -2 | -1 | 1 | 2 | · | · | · | ·
Cc1cc2c([nH]c3ccccc32)c2c1OC(C)(C)C=C2 | 4.2* | 1.1* | 8.3* | 2 | 14* | 5.0* | 14* | 7.9* | 11* | 0
Cc1ccc(-n2nc3c(c2NC(=O)c2cccs2)CS(=O)(=O)C3)cc1C | 0 | -1 | -1 | 0 | -1 | 1 | · | · | · | ·
CCCCCCCCN1C(=O)N2Cc3ccccc3C2CS1(=O)=O (stereo unspecified) | -1 | -1 | -1 | -1 | 0 | · | · | · | · | ·
COc1ccc(/C=N/N=C2/NC(=O)C(CC(=O)O)S2)cc1OS(=O)(=O)c1ccccc1 (stereo unspecified) | -1 | -2 | 2 | 0 | 1 | 1 | · | · | · | ·
Cc1ccc(N2Cc3ccccc3C2=S)cc1 | 4 | 1 | 13* | 4 | 21* | 2 | 12* | 11* | 20* | 1
O=C(CC(=O)c1cccs1)c1ccncc1 | 3.7* | 0 | 10* | 5 | 25* | 3 | 2 | 4 | 4 | 0
Nc1cccn2c(-c3ccc(Cl)cc3)cnc12 | 3 | 1 | 9.3* | 7.4* | 16* | 2 | 15* | 20* | 18* | 1 | LXR ag=1;hcDAF12 ag=10*
COc1ccc(Nc2nc(N)c3ccccc3n2)c(OC)c1 | 1 | 1 | 11* | 4 | 13* | 4.8* | 9.0* | 7.5* | 15* | 1
CC(C)CCNC(=O)C(=O)NCCC1=CCCCC1 | 0 | 0 | 3 | 6.7* | 4 | -1 | · | · | · | · | LXR ag=0;hcDAF12 ag=2
N#Cc1ccc(OCCCN2CCC(C(O)(c3ccccc3)c3ccccc3)CC2)cc1 | 1 | -1 | -1 | -1 | -2 | · | · | · | · | ·
Cc1cccc(/C(N)=N/OC(=O)c2ccco2)c1 | 3.7* | 1.4* | 9.3* | 6.6* | 18* | 1 | 19* | 11* | 19* | 1 | LXR ag=1;hcDAF12 ag=4
C[C@@H]1COc2cc(N3CCSCC3)ccc2S(=O)(=O)N1C | -1 | 1 | -3 | 1 | 3 | · | · | · | · | ·
COc1ccc(C(=O)CN2Cc3ccccc3C2=N)cc1 | 3 | 2.1* | 12* | 18* | 13* | 3 | 8.3* | 6.1* | · | · | LXR ag=1;hcDAF12 ag=9.5*
O=C(O)c1ccc(N=Nc2c(O)[nH]c3cc(Cl)ccc23)cc1 | 3.7* | 0 | 14* | 5 | 17* | 6.4* | 12* | 14* | 19* | 1
CCOC(=O)Cn1cc(CN2C(C(=O)OC)CN(C3CC3)CCS2(=O)=O)nn1 (stereo unspecified) | 0 | -1 | -5 | -2 | 4 | · | · | · | · | ·
COC(=O)C1=C(C(=O)OC)[C@@]2([C@H](Cc3ccc(C)cc3)Nc3ccccc3)C=C[C@@H]1O2 | · | -2 | · | -3 | -2 | · | · | · | · | ·
Cc1noc(C)c1C(=O)N1CCC(n2nnc3ncccc32)CC1 | 0 | -1 | -2 | -1 | 2 | · | · | · | · | ·
CN1CCN(S(=O)(=O)c2ccc(Sc3nnnn3-c3ccccc3)c([N+](=O)[O-])c2)CC1 | 0 | -1 | 1 | 0 | -1 | -1 | · | · | · | ·
SMILES | DAX1 inh-1 | ssDAF-12 act | SMARCA2 act | hcDAF12 agonist | hgDAF-12 ag | DAX1 inh-2 | SMARCA2 act conf | VP16 Luc act | hgDAF12 ag | LXRb DAF12 ctr | others
Nc1c2ccccc2nc2ccccc12 | 0 | 2.6* | 55* | 14* | 5 | 3 | 110* | 2 | · | · | LXR ag=1;hcDAF12 ag=25*
CCc1ccc(CCNC(=O)OCCCN2CCC3(CCC(C)CC3)C2=O)cc1 (stereo unspecified) | -2 | -2 | -5 | -4 | 0 | · | · | · | · | ·
Cc1ccc2oc(C(=O)N3CCN(c4cccc(C)n4)CC3)c(C)c2c1 | 1 | 0 | 1 | 1 | 3 | 2 | · | · | · | ·
Cc1cccn2cc(-c3c[nH]c4ccccc34)nc12 | 3 | 0.9* | 17* | 6.9* | 13* | 4.8* | 6 | 10* | · | · | LXR ag=1;hcDAF12 ag=10.0*
CCOC(=O)c1c(C)oc2c1cc(O)c1ccccc12 | 3 | 3.1* | 8.1* | 13* | 17* | 4 | 9.8* | 13* | 20* | 1 | LXR ag=1;hcDAF12 ag=13*
O=C(NN=C1CCCC1)c1cccc(O)c1 | 3 | 1 | 8.9* | 3 | 14* | 1 | 3 | 1 | 2 | 0
CN1CCCC1CCNc1ccc2c(=O)c3ccccc3oc2c1 (stereo unspecified) | 2 | 0 | 11* | 2 | 14* | 3 | 14* | 8.9* | 15* | 1
CC1CCN(C(=S)NCCc2ccccc2)CC1 | 2 | 0 | 8.7* | 3 | 14* | 1 | 11* | 6.7* | 11* | 1
O=C(NN=C1CCCC1)c1cc(O)cc(O)c1 | 2 | -1 | 3 | -1 | 3 | 0 | · | · | · | ·
